Assay [1] in a line: Nuclear factor erythroid 2-related factor 2/antioxidant responsive element (Nrf2/ARE) small molecule agonists: qHTS cell viability counter screen in human keratinocytes (AID 1919968; active = well fitted curve in the direction sought with a large enough effect in the repeat runs; an effect the other way counts as inactive or inconclusive; note: nearly all actives have a fitted effect of over 55% in size; note: potency is the fitted concentration of half-maximal effect). The method, boiled down:
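Measured as CellTiter-Fluor fluorescence, this readout tracks cytotoxicity in the same wells as the ARE-luciferase screen. HaCaT reporter cells (1,500/well) received compounds after a 5 h pre-incubation and were exposed for 23 h.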

Assay [2] is described as follows: Nuclear factor erythroid 2-related factor 2/antioxidant responsive element (Nrf2/ARE) small molecule agonists: luciferase reporter gene qHTS assay in human keratinocytes (AID 1919969). Note: nearly all actives have a fitted effect of over 35% in size. Note: potency is the fitted concentration of half-maximal effect.
The target in assay [3] is Gonadotropin-releasing hormone receptor (Homo sapiens) (UniProt P30968). Put plainly: Human gonadotropin-releasing hormone receptor (GnRHR) small molecule agonists, calcium flux assay in GnRHR-HEK293 cells (AID 1920063). Note: nearly all actives have a fitted effect of over 35% in size. Put shortly: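 Fluorescence kinetics (480 nm excitation, 540 nm emission; 3 min, 1 s steps) report calcium mobilisation in human GnRHR-HEK293 cells in agonist mode. Dye incubation: 1 h, 37 C.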

Assay [4] has as its target KiSS-1 receptor (Homo sapiens) (UniProt Q969F8). The assay is described as follows: Human kisspeptin (KISS1R) small molecule agonists, calcium flux assay in KISS1R-HEK293 cells (AID 1920064; active = well fitted curve in the direction sought with a large enough effect in the repeat runs; an effect the other way counts as inactive or inconclusive). Put shortly:
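Measures KISS1R agonism through calcium-sensitive dye fluorescence in stably transfected HEK293 cells, read for 3 min after pin-tool compound delivery; 15-point titrations in triplicate.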

A short description of assay [5]: p53 small molecule agonists, cell-based qHTS assay with human liver microsomes: qHTS cell viability counter screen (AID 1963579). Note: nearly all actives have a fitted effect of over 45% in size. Put shortly:
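Cytotoxicity counter screen: p53RE-bla, 4,000 cells/well; 5 h settle, 37 C/5% CO2; cpd + HLM 0.5 mg/mL + NADPH 0.5 mg/mL (final); 16 h, 37 C; CellTiter-Glo, 30 min RT, luminescence.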

Assay [6] is described as follows: p53 small molecule agonists, cell-based qHTS assay with rat liver microsomes: qHTS cell viability counter screen (AID 1963580). Note: nearly all actives have a fitted effect of over 45% in size. The method, boiled down:
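In HCT-116 cells carrying a p53 response element-bla reporter, compounds were metabolically activated in situ by rat liver microsomes with NADPH over 16 h. Cell ATP content then served as the cytotoxicity measure.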

Assay [7] concerns the target 5-hydroxytryptamine receptor 2A (Homo sapiens) (UniProt P28223). Put plainly: 5-hydroxytryptamine receptor 2A (HTR2A) small molecule antagonists, cell-based qHTS assay (AID 1963586). Note: nearly all actives have a fitted effect of over 45% in size. The method, boiled down: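 Antagonist-mode intracellular calcium assay: DOI (4 nM) added after 5 min compound pre-incubation at room temperature to dye-loaded HTR2A-CHO cells. Fluorescence followed for 3 min, sampled every second.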

Assay [8] shares this target. The assay is described as follows: 5-hydroxytryptamine receptor 2A (HTR2A) small molecule agonists, cell-based qHTS assay (AID 1963587). Note: nearly all actives have a fitted effect of over 30% in size. The method, boiled down: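 HTR2A-CHO cells, plated 18 h at 37 C/5% CO2, dye-loaded 1 h at 37 C; compounds in DMSO added by pin tool (agonist mode). Intracellular calcium flux read as kinetic fluorescence on FDSS over 2 min at 1 s intervals.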

Assay [9] concerns the target Muscarinic acetylcholine receptor M1 (Homo sapiens) (UniProt P11229). The assay is described as follows: Cholinergic receptor muscarinic 1 (CHRM1) small molecule antagonists, cell-based qHTS assay (AID 1963588). Note: nearly all actives have a fitted effect of over 40% in size. Put shortly:
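CHRM1-CHO calcium-flux assay, antagonist mode. Cells were seeded 18 h, dye-loaded 1 h at 37 C and given compound for 5 min at RT, then acetylcholine was added at 50nM. FDSS fluorescence was read 3 min; 15 concentrations, three runs.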

For assay [10] the target is unchanged. Put plainly: Cholinergic receptor muscarinic 1 (CHRM1) small molecule agonists, cell-based qHTS assay (AID 1963589). Note: nearly all actives have a fitted effect of over 35% in size. Put shortly: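 Each compound was tested at 15 concentrations across three independent runs on dye-loaded CHO cells stably expressing human CHRM1, reading intracellular calcium fluorescence kinetically at 1 sec intervals.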
The nature of assay [11]: cAMP Responsive Elements (CRE) small molecule agonists, cell-based qHTS assay (AID 1963590). Put shortly: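 Cell line: CRE-bla HEK 293T; medium DMEM/10% dialyzed FBS/0.1 mM NEAA/1 mM pyruvate/25 mM HEPES; 3 h compound exposure; beta-lactamase FRET readout after 2 h substrate loading at RT.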
Assay [12] can be described thus: cAMP Responsive Elements (CRE) small molecule antagonists, cell-based qHTS assay (AID 1963591; active = well fitted inhibition curve with a large enough effect in the signal ratio in the repeat runs, not every such curve was filed as active; the % refers to the signal ratio). Put shortly: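 Inhibition of NKH477-driven (0.25 uM final) CRE-beta-lactamase signal in HEK293T cells, 3 h compound exposure at 37 °C, detected by FRET substrate fluorescence.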
Assay [13] addresses Beta-2 adrenergic receptor (Homo sapiens) (UniProt P07550). The assay is described as follows: Adrenergic beta2 receptor (ADRB2) small molecule antagonists, cell-based qHTS assay (AID 1963592). Note: series mostly up to about 92 µM; nearly all actives have a fitted effect of over 50% in size. The method, boiled down: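 Cells (CHO, stable ADRB2 overexpression) incubated 18-20hr at 37C; compounds added from DMSO; agonist mix (1nM isoproterenol, 100uM IBMX, 25uM Ro-20-1724) added; 0.5hr RT; d2-cAMP and anti-cAMP-cryptate added; 1hr RT; 665/615 nm read.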

Assay [14] has the same target. Put plainly: Adrenergic beta2 receptor (ADRB2) small molecule agonists, cell-based qHTS assay (AID 1963593).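 Note: CHO cells stably overexpressing human ADRB2.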 The method, boiled down:
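CHO cells stably over-expressing ADRB2 were plated overnight at 37C, then dosed with compounds plus a stimulation mix containing 100uM IBMX and 25uM Ro-20-1724 for 0.5hr at room temperature. cAMP was measured by HTRF competition, 1hr.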

The target in assay [15] is D(2) dopamine receptor (Homo sapiens) (UniProt P14416). Put plainly: Dopamine D2 receptor (DRD2) small molecule agonists, cell-based qHTS assay (AID 1963594). Note: nearly all actives have a fitted effect of over 35% in size. The method, boiled down:
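HEK293 cells stably expressing DRD2 were cultured 24 h at 37 C, then given Ro20-1724 (0.1 mM final) and compounds for 10 min at room temperature. NKH477 (200nM) was then added for 30 min. cAMP was read by HTRF.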

Assay [16] has the same target. The assay is described as follows: Dopamine D2 receptor (DRD2) small molecule antagonists, cell-based qHTS assay (AID 1963595; active = well fitted inhibition curve with a large enough effect in the signal ratio in the repeat runs, with a control signal flat; the % refers to the signal ratio). The method, boiled down: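 Stable D2 receptor HEK293 line, 24 h after seeding. Compound preincubated 10 min, then quinpirole (12 nM) with forskolin analogue NKH477 (200 nM), 30 min, room temperature. Detection by time-resolved FRET of cAMP.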

A short description of assay [17]: p53 small molecule agonists, cell-based qHTS assay: qHTS cell viability counter screen (AID 1963581). Note: nearly all actives have a fitted effect of over 45% in size. The method, boiled down: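 In the same plates used for the p53 bla reporter, HCT-116 cells given compounds for 16 h at 37 C received CellTiter-Glo; luminescence was recorded 30 min later at room temperature.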

Values joined by “and” are separate entries in the source; they are usually repeats but may differ in a detail not shown here. Equal values may be shown once. Results filed as inconclusive are left out. Some structures have more than one record in an assay (separate samples or runs), and their calls can disagree. Active and inactive are the calls of the source. Unless noted, calls come from the whole dose curve.

Sequence of D(2) dopamine receptor (Homo sapiens) (P14416 whole entry, looked up): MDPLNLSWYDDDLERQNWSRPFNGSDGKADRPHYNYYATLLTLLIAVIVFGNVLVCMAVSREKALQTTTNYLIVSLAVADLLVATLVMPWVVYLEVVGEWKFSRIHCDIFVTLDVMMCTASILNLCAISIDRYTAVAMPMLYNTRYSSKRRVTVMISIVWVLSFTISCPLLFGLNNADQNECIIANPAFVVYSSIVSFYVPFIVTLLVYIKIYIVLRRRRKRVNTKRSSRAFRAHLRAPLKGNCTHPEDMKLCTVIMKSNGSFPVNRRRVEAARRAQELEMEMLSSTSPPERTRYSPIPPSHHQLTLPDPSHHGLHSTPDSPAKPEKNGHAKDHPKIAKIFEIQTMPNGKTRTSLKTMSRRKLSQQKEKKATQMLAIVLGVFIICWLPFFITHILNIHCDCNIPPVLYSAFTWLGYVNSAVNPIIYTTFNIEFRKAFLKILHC
Sequence of KiSS-1 receptor (Homo sapiens) (Q969F8 whole entry, looked up): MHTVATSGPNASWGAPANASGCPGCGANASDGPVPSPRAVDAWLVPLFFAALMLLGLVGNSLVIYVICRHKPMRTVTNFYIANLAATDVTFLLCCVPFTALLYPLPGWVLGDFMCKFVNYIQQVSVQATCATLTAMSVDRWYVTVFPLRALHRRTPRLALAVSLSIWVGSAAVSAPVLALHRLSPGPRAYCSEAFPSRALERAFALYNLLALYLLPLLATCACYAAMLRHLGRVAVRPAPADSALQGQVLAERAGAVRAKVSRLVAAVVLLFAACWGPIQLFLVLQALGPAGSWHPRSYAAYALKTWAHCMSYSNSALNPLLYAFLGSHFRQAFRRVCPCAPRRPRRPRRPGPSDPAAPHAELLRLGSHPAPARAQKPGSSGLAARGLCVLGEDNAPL
Sequence of Muscarinic acetylcholine receptor M1 (Homo sapiens) (P11229 whole entry, looked up): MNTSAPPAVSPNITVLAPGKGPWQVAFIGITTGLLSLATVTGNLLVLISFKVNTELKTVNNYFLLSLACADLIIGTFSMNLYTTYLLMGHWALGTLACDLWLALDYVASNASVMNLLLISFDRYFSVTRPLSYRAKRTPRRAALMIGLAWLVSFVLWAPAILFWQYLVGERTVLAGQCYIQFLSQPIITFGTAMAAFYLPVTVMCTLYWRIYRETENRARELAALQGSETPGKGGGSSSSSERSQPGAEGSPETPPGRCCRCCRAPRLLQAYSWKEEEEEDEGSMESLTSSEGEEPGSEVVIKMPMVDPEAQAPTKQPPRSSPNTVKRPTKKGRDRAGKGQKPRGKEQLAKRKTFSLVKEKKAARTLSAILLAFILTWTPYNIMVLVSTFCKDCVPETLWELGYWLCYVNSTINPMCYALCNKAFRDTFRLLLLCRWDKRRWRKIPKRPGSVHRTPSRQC
Sequence of Beta-2 adrenergic receptor (Homo sapiens) (P07550 whole entry, looked up): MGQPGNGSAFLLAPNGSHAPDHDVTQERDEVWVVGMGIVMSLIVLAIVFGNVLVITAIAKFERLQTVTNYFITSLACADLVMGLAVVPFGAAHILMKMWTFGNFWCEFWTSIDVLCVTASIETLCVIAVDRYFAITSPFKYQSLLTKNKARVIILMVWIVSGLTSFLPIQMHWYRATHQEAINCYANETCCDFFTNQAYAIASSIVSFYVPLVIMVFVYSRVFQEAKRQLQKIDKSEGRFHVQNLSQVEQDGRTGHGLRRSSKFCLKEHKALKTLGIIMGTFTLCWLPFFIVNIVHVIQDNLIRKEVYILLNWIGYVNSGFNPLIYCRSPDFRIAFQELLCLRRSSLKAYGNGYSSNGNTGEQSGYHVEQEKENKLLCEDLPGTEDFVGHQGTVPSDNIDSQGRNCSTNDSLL
Sequence of 5-hydroxytryptamine receptor 2A (Homo sapiens) (P28223 whole entry, looked up): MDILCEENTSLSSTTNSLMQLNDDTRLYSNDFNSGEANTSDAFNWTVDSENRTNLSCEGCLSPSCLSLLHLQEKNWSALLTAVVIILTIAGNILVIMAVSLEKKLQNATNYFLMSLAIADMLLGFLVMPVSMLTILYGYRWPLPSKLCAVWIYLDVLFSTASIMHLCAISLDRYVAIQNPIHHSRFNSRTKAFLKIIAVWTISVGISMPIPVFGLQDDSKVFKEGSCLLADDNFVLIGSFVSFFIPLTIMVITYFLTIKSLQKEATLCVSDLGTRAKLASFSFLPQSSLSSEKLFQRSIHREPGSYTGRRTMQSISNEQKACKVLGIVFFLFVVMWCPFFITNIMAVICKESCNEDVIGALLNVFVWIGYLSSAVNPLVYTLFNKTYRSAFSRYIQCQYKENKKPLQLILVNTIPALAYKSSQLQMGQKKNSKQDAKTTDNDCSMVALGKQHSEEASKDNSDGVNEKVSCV
Sequence of Gonadotropin-releasing hormone receptor (Homo sapiens) (P30968 whole entry, looked up): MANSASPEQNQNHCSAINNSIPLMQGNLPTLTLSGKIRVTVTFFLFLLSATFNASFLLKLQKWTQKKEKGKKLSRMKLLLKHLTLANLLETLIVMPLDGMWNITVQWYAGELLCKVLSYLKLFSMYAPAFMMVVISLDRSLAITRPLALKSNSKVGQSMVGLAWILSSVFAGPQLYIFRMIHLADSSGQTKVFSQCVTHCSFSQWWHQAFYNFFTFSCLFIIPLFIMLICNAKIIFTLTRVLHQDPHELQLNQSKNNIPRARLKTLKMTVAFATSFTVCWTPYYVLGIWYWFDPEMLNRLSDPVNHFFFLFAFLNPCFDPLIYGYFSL

`ClC(Cl)=C(Cl)C(Cl)=C(Cl)Cl`: the Potency entry in [1], in assay [2], in [3], in assay [4], in assay [5] and in [6] was “inactive” in each case. For the same molecule, the Potency entry in [7], in [8], in [9], in assay [10], in assay [11] and in assay [12] was “inactive” throughout. The Potency result in assay [13], in assay [14], in assay [15] and in assay [16] was “inactive” throughout.

Consider `CCCC[n+]1ccccc1`, for which the Potency result in [1], in assay [2], in [3], in assay [4], in assay [5] and in [6] was “inactive” throughout. The Potency entry in [17], in [9], in assay [11], in assay [12], in [13] and in assay [14] was “inactive” throughout. In addition, the Potency result in [15] and in assay [16] was “inactive” throughout.

For the molecule `CN(C)c1nc(=O)n(C2CCCCC2)c(=O)n1C`, the Potency entry in [1], in [2], in assay [3], in assay [4], in [17] and in [8] was “inactive” throughout. Also, the Potency result in [9], in assay [10], in assay [11], in assay [12], in assay [13] and in assay [14] was “inactive” throughout. Also, the Potency entry in assay [15] and in assay [16] was “inactive” in each case.

Take `CC(Cl)(Cl)C(=O)O`: the Potency result in [1], in [2], in [3], in assay [4], in assay [5] and in [6] was “inactive” each time. The Potency result in assay [17], in [8], in assay [9], in assay [10], in assay [11] and in assay [12] was “inactive” each time. Further, the Potency result in [13], in assay [14], in assay [15] and in [16] was “inactive” in each case.

Turning to `C=C(C)[C@H]1Cc2c(ccc3c2O[C@@H]2COc4cc(OC)c(OC)cc4[C@@H]2C3=O)O1`, the Potency result in [1] is “inactive and 29.8 nM (active)”; in assay [2], 13.9 µM (active) and 13.7 µM (active) and inactive. Further, the Potency result in assay [3], in [4], in assay [5], in [6], in assay [12] and in assay [13] was “inactive” each time. In addition, the Potency entry in assay [14], in assay [15] and in assay [16] was “inactive” each time.

Turning to `C[C@]12CC[C@H](O)CC1=CC[C@@H]1[C@@H]2CC[C@]2(C)C(=O)CC[C@@H]12`, the Potency result in assay [1], in assay [2], in assay [3], in [4], in assay [5] and in [6] was “inactive” throughout. For the same molecule, the Potency result in [17], in [14], in assay [15] and in assay [16] was “inactive” each time.

In the case of `COc1ccccc1N`, the Potency result in assay [1], in assay [3], in assay [4], in [5], in assay [6] and in assay [17] was “inactive” each time. Moreover, the Potency entry in [11], in [12], in assay [13], in assay [14], in [15] and in assay [16] was “inactive” in each case. Also, the Potency in [2] was 61.1 µM (active) and inactive.

For the molecule `NNc1ccccc1`, the Potency entry in [1], in assay [2], in assay [3], in assay [4], in assay [5] and in assay [6] was “inactive” each time. Also, the Potency entry in assay [17], in [11], in assay [12], in assay [14] and in [16] was “inactive” throughout.

Consider `Nc1ccc(-c2ccc(N)c(N)c2)cc1N`, for which the Potency entry in assay [1], in assay [3], in assay [4], in assay [5], in [6] and in assay [17] was “inactive” throughout. In addition, the Potency entry in assay [7], in assay [8], in assay [10], in assay [11], in [12] and in [13] was “inactive” each time. Further, the Potency entry in [15] and in assay [16] was “inactive” each time. The Potency result in [2] is “inactive and 68.6 µM (active)”.

As for `Cc1ccc(N)c(C)c1`, the Potency result in [1], in [2], in [3], in assay [4], in assay [5] and in assay [6] was “inactive” throughout. The Potency result in assay [17], in assay [8], in assay [9], in assay [10], in assay [11] and in [12] was “inactive” in each case. Moreover, the Potency result in assay [13], in assay [15] and in assay [16] was “inactive” each time.
